Where “and” joins values, the source holds several entries; their conditions need not be identical. Identical values can stand only once. Values without a mark were called inactive. Where a call stands in place of a potency, no number is given. Calls of active or inactive are those of the source. Unless noted, calls follow the shape of the dose curve; as a rule, active = well fitted curve in the direction sought with a large enough effect in the repeat runs; inconclusive = weak or mixed curves; inactive = no such curve, though single readings can be large; an effect the other way counts as inactive or inconclusive.
Columns and labels:
[1] = qHTS assay to identify small molecule antagonists of the glucocorticoid receptor (GR) signaling pathway - cell viability counter screen (AID 720693); also: nearly all actives have a fitted effect of over 55% in size; also: potency is read from the fitted curve at half-maximal effect
[2] = qHTS assay for identifying genotoxic compounds that show differential cytotoxicity against isogenic chicken DT40 cell lines with known DNA damage response pathways - wild type cell line (AID 743012); also: nearly all actives have a fitted effect of over 60% in size; also: potency is read from the fitted curve at half-maximal effect
How it was run: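 Parental DNA repair-proficient DT40 cells, 300 per well, were pre-incubated ~0.5 h at 37 C/5% CO2, pin-dosed with compounds in DMSO, then incubated 40 h. Viability was read as CellTiter-Glo luminescence after 30 min at room temperature.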

[3] = qHTS assay for identifying genotoxic compounds that show differential cytotoxicity against isogenic chicken DT40 cell lines with known DNA damage response pathways - Rev3 mutant cell line (AID 743014); also: nearly all actives have a fitted effect of over 55% in size; also: potency is read from the fitted curve at half-maximal effect
[4] = qHTS assay for identifying genotoxic compounds that show differential cytotoxicity against isogenic chicken DT40 cell lines with known DNA damage response pathways - Rad54/Ku70 mutant cell line (AID 743015); also: nearly all actives have a fitted effect of over 60% in size; also: potency is read from the fitted curve at half-maximal effect
[5] = qHTS assay to identify small molecule antagonists of the androgen receptor (AR) signaling pathway - cell viability counter screen (AID 743033; also: nearly all actives have a fitted effect of over 45% in size; also: potency is read from the fitted curve at half-maximal effect)
[6] = qHTS assay to identify small molecule antagonists of the androgen receptor (AR) signaling pathway using the MDA cell line - cell viability counter screen (AID 743041; also: nearly all actives have a fitted effect of over 45% in size; also: potency is read from the fitted curve at half-maximal effect)
How it was run: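 MDA-kb2 AR-luc cells (MMTV-luciferase, AR/GR responsive) treated with compounds plus R1881 agonist for 16 h at 37C. CellTiter-Fluor added at 15.5 h; fluorescence read after 30 min in the same wells.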

[7] = tested on: thyroid hormone receptor (rat, GH3 cells); experiment: qHTS assay to identify small molecule agonists of the thyroid receptor (TR) signaling pathway (AID 743066; calls by dose curve)
[8] = qHTS assay to identify small molecule antagonists of the estrogen receptor alpha (ER-alpha) signaling pathway - cell viability counter screen (AID 743074; calls by dose curve;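 also: HEK293 cells carrying ER-alpha-UAS-bla reporter stimulated with 17beta-estradiol; nearly all actives have a fitted effect of over 45% in size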; also: potency is read from the fitted curve at half-maximal effect)
[9] = qHTS assay to identify small molecule antagonists of the estrogen receptor alpha (ER-alpha) signaling pathway using the BG1 cell line - cell viability counter screen (AID 743081);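 also: compound given together with 17beta-estradiol as the ER stimulus; nearly all actives have a fitted effect of over 45% in size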; also: potency is read from the fitted curve at half-maximal effect
Aromatase (Homo sapiens) = Aromatase (Homo sapiens) (UniProt P11511); experiment: qHTS assay to identify aromatase inhibitors (AID 743083); also: nearly all actives have a fitted effect of over 55% in size; also: potency is read from the fitted curve at half-maximal effect
Sequence of Aromatase (Homo sapiens) (P11511 whole entry, looked up): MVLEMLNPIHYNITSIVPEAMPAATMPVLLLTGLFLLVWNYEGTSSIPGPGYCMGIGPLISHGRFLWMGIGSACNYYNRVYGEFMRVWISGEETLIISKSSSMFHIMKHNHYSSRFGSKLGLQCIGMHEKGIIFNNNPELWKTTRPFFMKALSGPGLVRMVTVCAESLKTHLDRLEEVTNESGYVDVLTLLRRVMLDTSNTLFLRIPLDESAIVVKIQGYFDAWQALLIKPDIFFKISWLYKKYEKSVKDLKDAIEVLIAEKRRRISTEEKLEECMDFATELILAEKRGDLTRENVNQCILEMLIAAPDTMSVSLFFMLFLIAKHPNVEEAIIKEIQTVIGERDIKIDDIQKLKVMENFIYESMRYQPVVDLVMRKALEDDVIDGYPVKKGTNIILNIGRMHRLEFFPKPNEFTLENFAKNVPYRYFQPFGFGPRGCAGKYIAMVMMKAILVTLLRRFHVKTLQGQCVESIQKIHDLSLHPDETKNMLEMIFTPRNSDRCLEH

[10] = qHTS assay to identify small molecule antagonists of the thyroid receptor (TR) signaling pathway (AID 743065); also: nearly all actives have a fitted effect of over 55% in size; also: potency is read from the fitted curve at half-maximal effect
How it was run: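 GH3.TRE-Luc rat pituitary cells (two TREs driving luciferase) were dosed with compound, then stimulated with 1 nM T3 (final) for 23.5 h at 37 C. ONE-Glo luminescence was the read-out, with CellTiter-Fluor fluorescence as the cytotoxicity counter-screen.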

[11] = qHTS assay to identify small molecule antagonists of the thyroid receptor (TR) signaling pathway - cell viability counter screen (AID 743064); also: nearly all actives have a fitted effect of over 50% in size; also: potency is read from the fitted curve at half-maximal effect
How it was run: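 Counter screen for cytotoxicity: compound plus T3 (1 nM final) on GH3.TRE-Luc cells, 23.5 h at 37 °C, then fluorescence viability readout with CellTiter-Fluor.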

[12] = target: Estrogen receptor (Homo sapiens) (UniProt P03372); experiment: qHTS assay to identify small molecule antagonists of the estrogen receptor alpha (ER-alpha) signaling pathway (AID 743069; active = well fitted curve in the direction sought with a large enough effect in the signal ratio in the repeat runs, not every such curve was filed as active; inconclusive = weak or mixed curves, or effect the other way; inactive = no such curve, though single readings can be large or run the other way; the % refers to the signal ratio; also: potency is read from the fitted curve at half-maximal effect)
Sequence of Estrogen receptor (Homo sapiens) (P03372 whole entry, looked up): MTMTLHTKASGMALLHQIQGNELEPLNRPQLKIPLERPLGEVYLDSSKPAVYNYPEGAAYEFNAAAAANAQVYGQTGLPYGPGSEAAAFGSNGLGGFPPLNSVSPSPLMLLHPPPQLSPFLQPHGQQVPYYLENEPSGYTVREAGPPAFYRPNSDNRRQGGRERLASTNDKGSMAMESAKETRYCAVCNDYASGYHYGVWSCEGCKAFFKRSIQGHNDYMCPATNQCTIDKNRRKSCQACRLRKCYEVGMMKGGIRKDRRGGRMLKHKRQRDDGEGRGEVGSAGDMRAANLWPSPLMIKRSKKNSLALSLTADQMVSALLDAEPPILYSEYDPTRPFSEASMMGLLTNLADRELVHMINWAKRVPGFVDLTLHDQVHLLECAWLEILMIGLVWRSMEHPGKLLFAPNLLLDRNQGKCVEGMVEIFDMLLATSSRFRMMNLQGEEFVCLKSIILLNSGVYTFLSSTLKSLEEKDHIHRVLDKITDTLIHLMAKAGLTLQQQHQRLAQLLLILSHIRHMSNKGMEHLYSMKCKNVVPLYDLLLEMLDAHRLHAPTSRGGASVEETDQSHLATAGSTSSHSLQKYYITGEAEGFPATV
How it was run: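 HEK293 ER-alpha-UAS-bla GripTite cells, held overnight in 2% charcoal-stripped FBS, 5,000 cells/well, preincubated 4 h, then compound plus 17beta-estradiol for 18 h at 37C. Beta-lactamase read by LiveBLAzer B/G FRET substrate, 2 h at room temperature.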

[13] = target: Estrogen receptor (Homo sapiens) (UniProt P03372); experiment: qHTS assay to identify small molecule agonists of the estrogen receptor alpha (ER-alpha) signaling pathway (AID 743075; calls by dose curve; also: potency is read from the fitted curve at half-maximal effect)
[14] = target: Estrogen receptor (Homo sapiens) (UniProt P03372); experiment: qHTS assay to identify small molecule agonists of the estrogen receptor alpha (ER-alpha) signaling pathway using the BG1 cell line (AID 743079); conditions: BG1Luc4E2 cells, ERE-luciferase agonist, 22 h; activation: at 70.3 µM (top of the series); also: nearly all actives have a fitted effect of over 20% in size; also: potency is read from the fitted curve at half-maximal effect
[15] = target: Androgen receptor (Homo sapiens) (UniProt P10275); experiment: qHTS assay to identify small molecule antagonists of the androgen receptor (AR) signaling pathway (AID 743035; active = well fitted inhibition curve with a large enough effect in the signal ratio in the repeat runs, not every such curve was filed as active; inconclusive = weak or mixed curves, or effect the other way; inactive = no such curve, though single readings can be large or run the other way; the % refers to the signal ratio; also: potency is read from the fitted curve at half-maximal effect)
Sequence of Androgen receptor (Homo sapiens) (P10275 whole entry, looked up): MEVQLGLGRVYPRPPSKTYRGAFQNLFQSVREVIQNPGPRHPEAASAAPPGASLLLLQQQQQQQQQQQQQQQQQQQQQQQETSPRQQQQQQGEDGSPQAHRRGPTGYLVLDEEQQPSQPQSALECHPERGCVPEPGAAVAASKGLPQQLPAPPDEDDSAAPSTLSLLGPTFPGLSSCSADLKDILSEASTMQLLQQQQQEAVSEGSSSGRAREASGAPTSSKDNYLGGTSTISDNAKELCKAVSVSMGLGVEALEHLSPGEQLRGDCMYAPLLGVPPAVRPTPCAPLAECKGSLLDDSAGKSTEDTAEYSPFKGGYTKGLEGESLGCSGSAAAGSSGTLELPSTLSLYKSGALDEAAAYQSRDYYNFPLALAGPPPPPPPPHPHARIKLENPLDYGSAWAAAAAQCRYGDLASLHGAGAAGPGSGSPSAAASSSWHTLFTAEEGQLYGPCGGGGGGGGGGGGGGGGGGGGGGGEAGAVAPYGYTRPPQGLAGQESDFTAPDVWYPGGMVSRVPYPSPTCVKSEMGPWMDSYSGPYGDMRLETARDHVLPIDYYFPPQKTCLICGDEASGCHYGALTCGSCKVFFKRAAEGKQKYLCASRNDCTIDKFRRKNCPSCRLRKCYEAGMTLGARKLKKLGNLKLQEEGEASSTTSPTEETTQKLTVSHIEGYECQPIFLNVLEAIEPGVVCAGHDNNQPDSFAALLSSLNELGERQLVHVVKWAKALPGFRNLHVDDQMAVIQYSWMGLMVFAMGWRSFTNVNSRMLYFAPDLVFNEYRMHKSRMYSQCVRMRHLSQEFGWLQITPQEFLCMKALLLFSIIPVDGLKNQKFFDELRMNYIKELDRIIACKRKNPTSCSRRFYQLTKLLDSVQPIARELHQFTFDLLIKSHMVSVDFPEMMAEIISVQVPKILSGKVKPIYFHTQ
How it was run: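 HEK293 cells stably carrying a UAS-driven beta-lactamase reporter (AR-UAS-bla GripTite) were plated for 4 h at 37C, then given compound and the agonist R1881 and incubated 16 h. Reporter activity was read by LiveBLAzer B/G FRET fluorescence after 2 h at room temperature.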

[16] = target: Androgen receptor (Homo sapiens) (UniProt P10275); experiment: qHTS assay to identify small molecule agonists of the androgen receptor (AR) signaling pathway (AID 743036; active = well fitted activation curve with a large enough effect in the signal ratio in the repeat runs, with a control signal flat, not every such curve was filed as active; inconclusive = weak or mixed curves, or effect the other way; inactive = no such curve, though single readings can be large or run the other way; the % refers to the signal ratio)
How it was run: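 In this Tox21 qHTS, 2,000 HEK293 AR-bla cells per well were incubated with compounds for 16 h at 37C and 5% CO2. Fluorescence intensity was recorded 2 h after adding LiveBLAzer B/G FRET substrate at room temperature.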

[17] = target: Androgen receptor (Homo sapiens) (UniProt P10275); experiment: qHTS assay to identify small molecule antagonists of the androgen receptor (AR) signaling pathway using the MDA cell line (AID 743042; also: nearly all actives have a fitted effect of over 55% in size)
How it was run: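 MDA-kb2 breast carcinoma cells carrying MMTV-luciferase (AR/GR responsive) were co-treated with compounds and the agonist R1881 for 16 h at 37C. Inhibition read as ONE-Glo luminescence; CellTiter-Fluor fluorescence measured in parallel for cytotoxicity.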

[18] = qHTS assay to identify small molecule antagonists of the estrogen receptor alpha (ER-alpha) signaling pathway using the BG1 cell line (AID 743080; calls by dose curve;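 also: BG1 cells stimulated with 17beta-estradiol alongside compound; nearly all actives have a fitted effect of over 25% in size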; also: potency is read from the fitted curve at half-maximal effect)
How it was run: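 Readout is ONE-Glo luminescence, taken 30 min at room temperature after reagent addition, preceded by a CellTiter-Fluor viability read; BG1-Luc-4E2 cells had received compound and 17beta-estradiol for 21.5 h at 37 C.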

Compound | Potency [1] | Potency [2] | Potency [3] | Potency [4] | Potency [5] | Potency [6] | Potency [7] | Potency [8] | Potency [9] | Potency (Aromatase (Homo sapiens)) | Potency [10] | Potency [11] | Potency [12] | Potency [13] | Potency [14] | Potency [15] | outcome [16] | Potency [17] | Potency [18]
COC(=O)c1ccccc1S(=O)(=O)NC(=O)Nc1nc(C)nc(OC)n1 | inactive | inactive | inactive | inactive | inactive | inactive | inactive | inactive | inactive | inactive |  |  |  |  |  |  |  |  | 
Nc1nc(N)c(N)c(N)n1 | inactive | inactive | inactive | inactive | inactive | inactive | inactive | inactive |  | inactive | inactive |  |  |  |  |  |  |  | 
CC[C@H](C)[C@H]1O[C@]2(C=C[C@@H]1C)C[C@@H]1C[C@@H](C/C=C(\C)[C@@H](O[C@H]3C[C@H](OC)[C@@H](O[C@H]4C[C@H](OC)[C@@H](NC)[C@H](C)O4)[C@H](C)O3)[C@@H](C)/C=C/C=C3\CO[C@@H]4[C@H](O)C(C)=C[C@@H](C(=O)O1)[C@]34O)O2 | 12.3 µM (active) | 0.686 µM (active) | 0.686 µM (active) | 0.864 µM (active) | 2.19 µM (active) | 21.7 µM (active) |  | 13.8 µM (active) | 30.6 µM (active) | 4.86 µM (active) |  | 1.22 µM (active) | 30.9 µM [cytotoxic] (active) |  |  |  |  |  | 
ClC(Cl)C(Cl)(Cl)Cl | inactive | inactive | inactive | inactive | inactive | inactive | inactive | inactive | inactive | inactive | inactive |  | inactive | inactive | inactive |  |  |  | 
CCOP(=S)(OCC)Oc1cc(C)nc(N(CC)CC)n1 | inactive | 27.3 µM (active) | 27.3 µM (active) | 27.3 µM (active) |  | inactive | inactive |  | inactive |  |  | inactive |  | inactive |  | inactive | inactive | inactive | 34.4 µM (active)
CN | inactive | inactive | inactive | inactive | inactive | inactive | inactive | inactive | inactive | inactive |  | inactive |  |  |  |  |  |  | 
C1=CCC=C1 | inactive | inactive | inactive | inactive | inactive | inactive | inactive | inactive | inactive |  |  |  |  |  |  |  |  |  | 
COP(=S)(NC(C)C)Oc1ccc(C)cc1[N+](=O)[O-] (centres undefined) | inactive | 54.5 µM (active) |  | 61.1 µM (active) | inactive |  | inactive | inactive | inactive |  |  |  |  | 5.49 µM [inconclusive] (active) | 1.93 µM (active) |  |  |  | 38.6 µM (active)
CCN(CC)C(=S)S | inactive | 2.66 µM (active) and 5.42 µM (active) and 433 nM (active) |  | 5.31 µM (active) and 5.42 µM (active) and 486 nM (active) |  |  | inactive | inactive | inactive |  |  | 1.19 µM (active) | inactive | inactive | inactive |  |  |  | 
O=C(NC(=O)c1c(F)cccc1F)Nc1ccc(Oc2ccc(C(F)(F)F)cc2Cl)cc1F | inactive | 4.33 µM (active) | 21.7 µM (active) | 3.86 µM (active) |  |  | inactive | inactive | inactive |  | 38.6 µM (active) | 43.3 µM (active) |  |  |  |  |  |  | 
CC(Cl)CCl (centres undefined) | inactive |  | inactive | inactive | inactive | inactive | inactive | inactive | inactive | inactive | inactive | inactive | inactive | inactive | inactive |  |  |  | inactive
O=[N+]([O-])[O-].[Tl+] | inactive | 1.55 µM (active) | 1.09 µM (active) | 1.09 µM (active) |  | inactive |  | inactive | inactive | 69.1 µM (active) |  |  |  |  |  |  |  |  | 
CC(C)(C)c1ccc(OP(=O)(Oc2ccccc2)Oc2ccccc2)cc1 | inactive | 61.5 µM (active) | 27.5 µM (active) | 19.4 µM (active) |  |  | inactive | inactive | inactive | inactive | 27.5 µM (active) | 27.5 µM (active) |  | inactive |  |  |  |  | 
CNC(=O)O/N=C(\C)C(C)S(C)(=O)=O (centres undefined) | inactive | inactive |  | inactive | inactive | inactive | inactive | inactive | inactive | inactive | inactive |  |  |  |  |  |  |  | 
CC(C)c1c(CN(C)C(C)Cc2ccccc2)n(C)n(-c2ccccc2)c1=O (centres undefined) | inactive | 6.39 µM (active) |  |  | inactive | inactive | inactive | inactive | inactive | inactive | 11.4 µM (active) | inactive | inactive | inactive | inactive |  |  |  | 
O=C(NC(=O)c1ccccc1Cl)Nc1ccc(OC(F)(F)F)cc1 | inactive | inactive |  | inactive | inactive | inactive | inactive | inactive | inactive | inactive | inactive | inactive |  |  |  | inactive |  | inactive | 
CC1=C2C[C@H]3[C@@H](CC=C4C[C@@H](O)CC[C@@]43C)[C@@H]2CC[C@]12O[C@@H]1C[C@H](C)CN[C@H]1[C@H]2C | inactive |  | 8.41 µM (active) | 29.8 µM (active) | inactive | inactive | inactive | inactive |  | inactive |  | inactive | inactive | inactive | inactive |  | inactive | inactive | 
CSSC | inactive | inactive |  | inactive | inactive | inactive | inactive | inactive | inactive |  | inactive |  |  |  |  |  |  |  | 
CSC1=N[C@@](C)(c2ccccc2)C(=O)N1Nc1ccccc1 | inactive | 1.54 µM (active) | 1.72 µM (active) | 1.54 µM (active) |  | 48.6 µM (active) | inactive | inactive |  |  | 6.86 µM (active) |  |  |  |  |  |  |  | 
O=S(=O)(O)F | inactive |  | inactive | inactive | inactive | inactive | inactive |  | inactive | inactive | inactive | inactive | inactive | inactive | inactive |  |  |  | inactive
Cc1cc(C2CC2)nc(Nc2ccccc2)n1 | inactive | 24.3 µM (active) | 30.6 µM (active) | 24.3 µM (active) |  |  | inactive | inactive |  | inactive | 54.5 µM (active) |  |  | inactive | 9.69 µM (active) |  |  |  | 
CN(C)c1ccc(N)cc1 | inactive |  | 21.2 µM (active) | 26.6 µM (active) | 42.6 µM (active) | 59.6 µM (active) | inactive |  |  |  | 47.4 µM (active) | 59.6 µM (active) | 60.2 µM [inconclusive] (active) | inactive | 7.51 µM (active) | 24 µM (active) | inactive | inactive | 
CN/C(=N\[N+](=O)[O-])NCc1cnc(Cl)s1 | inactive |  | inactive | inactive | inactive | inactive | inactive | inactive | inactive | inactive | inactive | inactive | inactive | inactive | inactive |  |  |  | 
C=Cc1cccc(CCl)c1 | inactive | inactive |  | inactive | inactive | inactive | inactive | inactive | inactive | inactive | inactive | inactive | inactive | inactive | inactive |  |  |  | inactive
CCN(CC)Cc1nccn1-c1ccc([N+](=O)[O-])cc1C(=O)c1ccccc1Cl | inactive | 29.8 µM (active) | 29.8 µM (active) |  | inactive | inactive | inactive | inactive |  |  |  |  |  |  |  |  |  |  | 
CC1(C)C(C=C(Cl)Cl)C1C(=O)OC(C#N)c1ccc(F)c(Oc2ccccc2)c1 (centres undefined) | inactive | inactive | inactive |  | inactive | inactive | inactive | inactive | inactive |  |  | inactive | inactive | inactive | inactive |  |  |  | 

— PubChem BioAssay (Tox21)
